Measurements reported in PubChem BioAssay AID1016 (Sanford-Burnham Center for Chemical Genomics, 2008).
In all, about 200,000 compounds went through this assay and about 330 (0.17%) were called active. This excerpt belongs to a sample that is enriched for actives. A number with no mark means an inactive call.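 The calls were made as follows: active = activation factor of 2 or more at 20 µM, a signal rise over negative controls twice the positive control's; inactive = the rest.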

Tested on: alkaline phosphatase, intestinal [Bos taurus]
Assay: IAP enzyme activity enhancers – biochemical, bovine IAP, CDP-star luminescence, primary screen (AID 1016)
Settings: purified bovine IAP, 30 min, at 20 µM, stronger effect = higher value, fold of DMSO-control signal, blank-subtracted

Compound	activation factor
CCOC(=O)c1nn(-c2ccccc2F)c2nc(Nc3ccccc3)cc(=O)n12	1
O=C(COC(=O)c1cccc(Br)c1)Nc1cccc2c1C(=O)c1ccccc1C2=O	0.8
CN(c1ccccc1)S(=O)(=O)c1cccc(NC(=O)Cc2c(F)cccc2Cl)c1	0.9
COC(=O)c1cccc([N+](=O)[O-])c1CS(=O)(=O)c1ccc(C)cc1	0.8
Clc1cccc(CN2COc3c(cc(Cl)c4cccnc34)C2)c1	0.8
CCOC(=O)CN1CCC(c2ccccc2)CC1	1
CCOC(=O)Cn1c(-c2cccnc2Cl)nc2ccccc21	1
C=C(C)c1cccc(C(C)(C)NC(=O)NCCN(CC)CC)c1	1.2
O=C(O)c1ccc2c3c(cccc13)C(=O)N(OS(=O)(=O)c1ccccc1)C2=O	1.3
COc1ccccc1N1CCN(c2ccc([N+](=O)[O-])nc2)CC1	1
CCN(CC(=O)NC(=O)NCc1ccccc1)Cc1nc2ccccc2c(=O)[nH]1	1.5
Cc1cc(C)nc(-n2ncc3c2CC(c2ccc(C(C)C)cc2)CC3=O)n1 (configuration not stated)	0.8
Cc1ccc(Sc2ccncc2S(N)(=O)=O)cc1	0.5
CN(C)S(=O)(=O)c1cccc(NC(=O)COC(=O)C2(c3ccccc3F)CCCC2)c1	1.1
COc1ccccc1NC(=O)CN1CCN(S(=O)(=O)c2ccc(Br)cc2)CC1	1
Cc1ccc(C(=O)Nc2sc(Cc3ccc4c(c3)OCO4)c(C)c2C(N)=O)cc1	0.9
Cc1ccc(S(=O)(=O)Nc2nc(N)n(-c3ccccc3)n2)cc1	1.2
CC(C)Nc1nnc(SCC(=O)/C=C2\N(C)c3ccccc3C2(C)C)s1	1.1
Cc1ccc(S(=O)(=O)N(C)C)cc1NC(=O)/C=C/c1cccs1	0.9
Cc1cc2ccccn2c1C(=O)c1cccc(S(=O)(=O)N2CCOCC2)c1	1
O=C(O)CSCC(=O)Nc1cccc(C(F)(F)F)c1	0.9
COc1ccc(NC(=O)CN2CCN(S(=O)(=O)c3ccc(F)cc3)CC2)cc1Cl	0.9
O=C(NCc1cccs1)c1ccc(Br)o1	1
O=[N+]([O-])c1cc(S(=O)(=O)N2CCCC2)ccc1NN=C1CCCC1	0.9
O=C(Nc1ccc2c(c1)C(=O)OC2)Nc1cccc2ccccc12	1.1

Compound	activation factor
O=C1c2ccccc2NC(c2ccccc2O)N1NS(=O)(=O)c1ccccc1 (configuration not stated)	1
Cc1ccc(S(=O)(=O)C2C(=O)NC3(C)CC2c2ccccc2O3)cc1 (configuration not stated)	0.9
CC1(C)Cc2cccc(OCC(=O)N3CCN(c4ccc([N+](=O)[O-])cc4)CC3)c2O1	0.9
CCOC(=O)NN1C(=O)c2ccccc2NC1c1ccccc1O (configuration not stated)	1
Cc1ccc(Oc2cc(NC(=O)CCCn3nc(C)c([N+](=O)[O-])c3C)cc([N+](=O)[O-])c2)cc1	0.9
O=C(CN1C(=O)/C(=C/c2ccccc2F)Sc2ccccc21)NCc1cccnc1	1.1
O=C1Nc2ccc([N+](=O)[O-])cc2C1=Nc1cccc(CO)c1	0.9
Cc1ccc(OCCCC(=O)NC(C)c2ccccc2)c(C)c1 (configuration not stated)	1
Cc1ccc(Cl)c(NC(=O)CN(C)CC(=O)Nc2ccc(F)c(F)c2F)c1Cl	1.3
NNC(=O)C1CC(O)CN1S(=O)(=O)c1ccc(Cl)cc1 (configuration not stated)	1.1
CC1Cc2nc(SCC(=O)Nc3ccccc3F)n(C)c(=O)c2S1 (configuration not stated)	1.1
CS(=O)(=O)n1nc(-c2ccco2)nc1N	1.2
O=C(COc1ccc(-c2ccccc2)cc1)NN=C1CCCC1	1
C/C(=C\c1ccco1)CN1CCC(N2CCC(C(=O)N3CCOCC3)CC2)CC1	1.1
CN(C)c1ccc(/C=N/NC(=O)c2ccc(Cn3cc(Br)cn3)o2)cc1	1
COc1cc(C(O)c2nc3ccccc3n2C)cc(OC)c1OC (configuration not stated)	1
COc1ccc(CCNc2cc(C)nc3c(-c4ccc(Cl)cc4)c(C)nn23)cc1OC	0.9
CC(=O)N/C(=C/c1ccc(OC(F)F)cc1)C(=O)O	1
Cc1ccsc1/C=N/n1c(=S)[nH]nc(C)c1=O	0.9
CC(=O)Cn1ncc(N2CCOCC2)c(Br)c1=O	1.1
O=C(CNC(=O)c1cc(=O)[nH]c2ccccc12)Nc1ccc(F)c(F)c1	0.9
Cc1ccc(NC(=O)NC2CCCCC2)cc1S(=O)(=O)N1CCOCC1	1.2
Clc1ccc(-c2nc3ccccn3c2CN2CCSCC2)cc1	1
Cc1ccccc1C(OCCN(C)C)C1CCCCC1 (configuration not stated)	1.1
COc1cc(OC)c(-n2cc(-c3ccc(Cl)cc3)[nH]c2=O)cc1Cl	1

Compound	activation factor
CCn1c(C(C)C)n[nH]c1=S	0.9
CCOC(=O)N1CCN(C(c2cccnc2)c2ccc3cccnc3c2O)CC1 (configuration not stated)	1.3
O=C(Nc1nnc(C2COc3ccccc3O2)o1)c1ccc(F)cc1 (configuration not stated)	1
COc1ccc(-c2nc3cnccn3c2NC(C)(C)CC(C)(C)C)cc1O	1.2
Cc1[nH]c2c(C(=O)N3CCCC(CCC(=O)NCc4ccccc4F)C3)cccc2c1C (configuration not stated)	1.3
Cc1cccc(CC(=O)N2CCN=C2SCc2ccc([N+](=O)[O-])cc2)c1	0.8
COc1ccc(C(=O)Nc2ccc(NC(=O)C(C)C)nc2)cc1	0.9
Fc1ccc(CNCc2ccc(Br)cc2)cc1	0.9
COCCCNC(=O)Cn1cc(/C=C(\C#N)C(=O)N2CCN(c3ccccc3)CC2)c2ccccc21	1
Cc1ccccc1OCC(=O)Nc1nc(C)c(C(=O)N(C)C)s1	1
CC(=O)c1cccc(NC(=O)[C@@H](NC(N)=O)C(C)C)c1	0.9
CCCCC(CC)CNC(=O)C(=O)C1C(=O)Nc2ccccc21 (configuration not stated)	0.9
COc1ccc(CC(=O)Nc2ccc3c(c2)CCC3)cc1S(=O)(=O)N1CCOCC1	1
CCN(CC)CCCSc1nc2ccccc2s1	1.1
CCc1ccc(C2C(C#N)=C(N)N(N3CCOCC3)C3=C2C(=O)CC(C)(C)C3)s1 (configuration not stated)	1
CC(=O)NC1=NN(C(C)=O)C(C)(c2ccc(C)cc2)S1 (configuration not stated)	0.9
NS(=O)(=O)c1ccc(NC(=O)COC(=O)C2(c3ccc(F)cc3)CCCC2)cc1	2.7 (active)
COCCn1c(=NC(=O)c2ccccc2[N+](=O)[O-])sc2cc(S(C)(=O)=O)ccc21	1.2
CC(=O)c1ccc(NC(=O)C(C)NCc2ccc(Cl)cc2)cc1 (configuration not stated)	0.9
CCn1c(SCC(=O)Nc2ccccc2F)nc2c(c1=O)SC(C)C2 (configuration not stated)	2 (active)
Cc1csc(SCC(=O)Nc2sccc2C#N)n1	1.2
COc1ccc(N2CCN(C(=O)COc3ccc4c(C)cc(=O)oc4c3)CC2)cc1	1.1
Oc1c(C(c2ccccn2)N2CCOCC2)ccc2cccnc12 (configuration not stated)	2 (active)
CCOC(=O)c1c(NC(=O)Cn2nc(C(F)(F)F)cc2C)sc2c1CCC2	1
C/C(Cc1ccccc1)=N\NC(=O)CNC(=O)c1cccc(Br)c1	0.9

Compound	activation factor
O=S(=O)(NCC1CCCO1)c1cnc(Cl)c(Cl)c1 (configuration not stated)	1
Cc1ccc([N+](=O)[O-])c(OCCCNCC(C)O)c1 (configuration not stated)	1
CN(C)S(=O)(=O)c1cc(NC(=O)CN2C(=O)NC3(CCCc4ccccc43)C2=O)ccc1Cl (configuration not stated)	1
COc1ccc(CCNC(=O)CSc2nc(-c3ccc(OC)c(OC)c3)ccc2C#N)cc1	2.1 (active)
C[C@@H](O)c1nc2ccccc2n1N	0.9
COCc1c(N)c(C)nc(Cl)c1C#N	1.1
COCCNc1cc(NCCOC)c([N+](=O)[O-])cc1[N+](=O)[O-]	1.3
CCN(CC)S(=O)(=O)c1ccc(OC(C)C)c(N)c1	1
O=C(Nc1cccn(Cc2ccccc2Cl)c1=O)NC1CCCCC1	1
Cc1ccc2[nH]c(=O)c(CN3CCCCC3)c(-c3ccccc3)c2c1	1.1
O=C(O)c1cccc(N=NN2CCCCCC2)c1	1.1
Cc1ccc(N=C2NC(=O)c3cccc([N+](=O)[O-])c32)cc1	1
COc1ccc(OC)c(NC(=S)N2CCc3ccccc3C2)c1	1
CCCOc1ccc(Cn2ccnc2)cc1[N+](=O)[O-]	0.2
Cc1c(Br)ccc(NC(=O)COc2ccccc2C(N)=O)c1C	0.9
COc1cccc(-c2ccc(C#N)c(SCC(=O)NCCc3ccc(Cl)cc3)n2)c1	0.8
NC(=O)COC(=O)c1cc(S(=O)(=O)N2CCN(c3ccccc3)CC2)ccc1Cl	1.1
CC(C)C1Nc2c(C(=O)O)cccc2C(Nc2ccccc2C(=O)O)C1(C)C (configuration not stated)	1.1
CCOCCn1c(C(C)C)nc2ccccc21	0.9
CC(Sc1nc(-c2ccccc2)cc(C(F)(F)F)n1)C(=O)Nc1ccc2c(c1)OCO2 (configuration not stated)	0.9
Cc1cccc(C)c1NC(=O)C1CCCN1C(=O)OC(C)(C)C (configuration not stated)	0.8
Cc1ccc(S(=O)(=O)N2CCN(CC(=O)N/N=C/c3cc([N+](=O)[O-])ccc3Cl)CC2)cc1	0.5
